This is a sample that favours compounds with a hit; in the whole collection about 4.8% have one here.
DAX1 inh-1: NR0B1 (DAX1) inhibition; P51843; HEK293 Gal4-DAX1 luciferase reporter, luminescence; inhibition, % at 6.75 µM; 340,000 tested, 0.99% active;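 active means inhibition above the mean over all tested compounds plus 3 SD, cut at about 4.2% in these data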;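 further: 0% = DAX1-transfected cells with DMSO and 100% = empty-vector control cells with DMSO; inhibition shows as a rise in luminescence from relieved DAX1 repression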
Target sequence (P51843 207-470 limits assumed): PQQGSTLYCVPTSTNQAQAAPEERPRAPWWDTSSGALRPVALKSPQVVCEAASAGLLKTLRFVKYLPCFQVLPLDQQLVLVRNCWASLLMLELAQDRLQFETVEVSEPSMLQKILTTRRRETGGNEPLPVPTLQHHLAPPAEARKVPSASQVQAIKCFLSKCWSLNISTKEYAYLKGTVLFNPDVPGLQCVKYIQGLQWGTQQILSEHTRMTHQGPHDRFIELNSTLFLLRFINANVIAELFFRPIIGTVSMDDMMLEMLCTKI
hgDAF-12 ag: activates the H. glycines DAF-12 receptor ligand-binding domain; activation, % at 6.8 µM; HEK293 GAL4-hgDAF12 UAS-luciferase reporter, agonist luminescence; normalized to butyrate control; 370,000 tested, 1.8% active;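 active means activation above a cutoff set at the mean of all screened compounds plus 3 SD, cut at about 10% in these data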;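 further: 0% = DMSO wells and 100% = sodium butyrate wells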
ssDAF-12 act: S. stercoralis DAF-12 activation, primary screen. HEK293 ssDAF-12/GRIP1 lit1-tk-luc reporter, luminescence; % of 3 µM dafachronic acid response. activation, % at 6.8 µM. 370,000 tested, 1% active. AID 652126;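 active means activation above the mean over all tested compounds plus 3 SD, cut at about 0.9% in these data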;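 further: 0% = DMSO-only wells and 100% = 3 µM delta7-dafachronic acid wells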
DAX1 inh-2: DAX1 (NR0B1) inhibition, primary screen; HEK293T StAR-luciferase reporter, SF-1/DAX-1 repression relief; inhibition, % at 6.8 µM; 370,000 tested, 1.1% active;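 active means inhibition above the mean over all tested compounds plus 3 SD, cut at about 3.6% in these data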;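 further: 0% = DAX-1 cells with DMSO and 100% = cells lacking DAX-1 with DMSO; higher inhibition means more luminescence from relief of DAX-1 repression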
SMARCA2 activ: SMARCA2 function activation, primary screen. activation, % at 9.1 µM. 370,000 tested, 1% active. MG213 cells, MMTV-luciferase reporter, dexamethasone, overnight; in the data active means activation above about 7.8%;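 further: 0% = vehicle wells and 100% = reference activator wells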
hcDAF12 agonist: activates DAF-12 receptor from parasite H. contortus; activation, % at 6.8 µM; 370,000 tested, 1.4% active; HEK293 hcDAF-12 lit1-tk-luc reporter, luminescence; 0% DMSO, 100% Δ7-dafachronic acid;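 active means activation above the mean of all tested compounds plus 3 SD, cut at about 5.5% in these data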;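 further: 100% = response to 3 µM Δ7-dafachronic acid high control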
DAX1 conf: confirmation of human DAX1 (NR0B1) inhibitors | shares compounds with DAX1 inh-2 | HEK293T StAR-promoter luciferase reporter, SF-1/DAX-1 repression | inhibition, % at 6.8 µM | 2,400 tested, 87% active;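 active means inhibition above the average of every tested compound plus 3 SD, cut at about 3.8% in these data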;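 further: 0% = DAX-1 cells with DMSO and 100% = no DAX-1 control cells with DMSO; active compounds raise luminescence by relieving repression of the StAR reporter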
Target sequence (P51843 whole entry, looked up): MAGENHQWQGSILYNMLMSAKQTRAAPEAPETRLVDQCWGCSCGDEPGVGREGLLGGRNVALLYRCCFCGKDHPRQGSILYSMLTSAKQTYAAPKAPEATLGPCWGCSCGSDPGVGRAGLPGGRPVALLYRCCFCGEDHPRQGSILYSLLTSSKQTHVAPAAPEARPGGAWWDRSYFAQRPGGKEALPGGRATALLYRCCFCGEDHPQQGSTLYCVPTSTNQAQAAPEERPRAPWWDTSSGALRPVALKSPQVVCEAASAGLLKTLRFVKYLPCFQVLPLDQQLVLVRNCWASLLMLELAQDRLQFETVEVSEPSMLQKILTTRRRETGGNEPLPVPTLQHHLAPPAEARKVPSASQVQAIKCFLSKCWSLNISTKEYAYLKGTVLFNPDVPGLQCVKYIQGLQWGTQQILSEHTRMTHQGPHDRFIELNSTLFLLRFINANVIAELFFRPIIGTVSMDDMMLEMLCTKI
SF1 AF2mut Luc: counter-screen for DAX1 inhibitors: nonselective inhibitors with SF-1 AF2 mutant; HEK293 StAR-luciferase, luminescence; shares compounds with DAX1 inh-2; inhibition, % at 6.8 µM; AID 652136; 2,400 tested, 78% active;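 active means inhibition above the mean of all tested compounds plus 3 SD, cut at about 3% in these data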;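 further: 0% = DAX-1 transfected cells with DMSO and 100% = cells without DAX-1 with DMSO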
An asterisk follows results filed as active; . = not tested or not shown.

SMILES | DAX1 inh-1 | hgDAF-12 ag | ssDAF-12 act | DAX1 inh-2 | SMARCA2 activ | hcDAF12 agonist | DAX1 conf | SF1 AF2mut Luc
O=C(c1cccc(S(=O)(=O)N2CCN(c3ccccc3)CC2)c1)N1CCN(c2ccccc2O)CC1 | 0.9 | 0.3 | -0.7 | -1.6 | -0.7 | -0.1 | . | .
COc1ccc(CN(CC#Cc2ccccc2)Cc2ccccc2)c(OC)c1 | . | 1.6 | -1.4 | -1.0 | -3.9 | 2.4 | . | .
CC1(C)Cc2cccc(OCC(=O)NCCc3ccccc3)c2O1 | 1.1 | -1.0 | -0.1 | 5.1* | 5.9 | -0.8 | 4.5* | 3.1*
COc1cc2ccc(NC(C)=O)cc2cc1OC | 0.7 | 5.8 | -0.6 | -1.1 | -1.9 | -1.2 | . | .
CCn1c(NCc2cccs2)nc2ccccc21 | 0.7 | -0.1 | -1.1 | -0.5 | 1.7 | -0.7 | . | .
Cc1ccc2[nH]c(C)cc(=S)c2c1 | -0.3 | -0.6 | -1.5 | -0.3 | 4.2 | -2.8 | . | .
c1ccc(-n2ncc3c(NC4CCCCCC4)ncnc32)cc1 | 5.9* | 10.8* | -0.6 | 5.7* | 6.7 | -0.1 | 10.2* | 5.7*
COc1cc(C(=O)NCCC(=O)NC(C)C)cc(OC)c1OC | -0.2 | 3.7 | -1.1 | 5.3* | 0.1 | -1.7 | 0.1 | -2.1
CCCCOc1ccc(C(=O)N2CCC(C)CC2)cc1 | -0.7 | 1.4 | -1.1 | -0.7 | -1.6 | -0.6 | . | .
Cc1occc1C(=O)Nc1ccccc1NC(=O)c1ccoc1C | -0.5 | -1.7 | -0.7 | -0.4 | -2.2 | 1.6 | . | .
COc1ccc2c3n(nc2c1)CCN=C3c1cc(Cl)c(N)c(Cl)c1 | -0.2 | 0.4 | -0.6 | -0.5 | 2.7 | 0.4 | . | .
CC(=O)Nc1ccc(NC(=O)c2ccccc2Br)cc1 | . | -1.7 | -1.1 | 0.3 | -4.6 | -0.8 | . | .
O=C(COc1ccc(Cl)cc1Br)NC(=O)NC1CCCC1 | 3.4 | 12.7* | -0.8 | 8.0* | 4.7 | 0.8 | 7.9* | 5.3*
CCOc1ccc(CCN2C(=S)N([C@@H](CC(C)C)CN3CCCC3CN3C(=S)NC[C@@H]3CC(C)C)C[C@@H]2Cc2ccccc2)cc1 (stereo partly drawn) | 0.9 | -2.1 | -0.7 | 4.8* | 1.1 | -0.6 | -2.4 | -1.6
CCCCc1nnc(NC(=O)C2=COCCO2)s1 | 1.2 | 7.8 | 1.0* | 7.3* | 5.0 | 4.8 | 7.3* | 5.6*
O=C(OCCn1c(=S)sc2ccccc21)c1ccccc1 | 3.4 | 6.9 | 0.3 | 6.7* | 5.3 | 2.0 | 9.1* | 7.1*
O=C(O)c1ccccc1NN=Cc1ccccc1 | 4.5* | 9.9 | 0.0 | 5.6* | 7.8 | 3.4 | 9.3* | 5.9*
Cc1cc(C)n2nc(SCCOc3ccccc3F)nc2n1 | 1.2 | 1.3 | -1.5 | 1.0 | 5.1 | -0.7 | . | .
COC(=O)[C@H]1C[C@@]2(O)CN(S(=O)(=O)c3ccc(C)cc3)C[C@@]2(OC(=O)NCc2ccc(OC)c(OC)c2)C[C@H]1C(=O)OC | 1.0 | 0.9 | -0.7 | 5.5* | -2.6 | -1.1 | 1.0 | -0.1
COC(=O)c1ccc2c(c1)c(C#Cc1ccccc1)c(-c1ccccc1)n2C | 0.0 | 6.7 | -1.0 | 4.7* | 5.4 | 1.8 | 1.8 | 1.8
Cc1cccc(C#Cc2ccccc2)n1 | 1.0 | 10.9* | -0.3 | 4.9* | 3.5 | 2.8 | 7.3* | 4.9*
COc1cc(Cl)ccc1OCc1cc(C(=O)N2C[C@@H]3CCC[C@H]2C3)no1 | 1.2 | 8.8 | -0.2 | 5.2* | 3.4 | 4.3 | 7.5* | 4.9*
CCN(CC)c1ccc(C2NC(=O)c3ccccc3N2)cc1 (stereo not drawn) | -2.2 | 8.9 | 1.1* | 7.4* | -0.5 | 7.9* | 2.7 | -0.3
OCCCCc1nccc2c1[nH]c1ccccc12 | 0.2 | 0.2 | -1.2 | -0.6 | 4.1 | -3.1 | . | .
Cc1nc2ccc(NC(=O)c3cnc(Cl)c(Cl)c3)cc2s1 | 0.2 | 7.8 | -0.7 | 0.5 | 0.2 | 0.7 | . | .
SMILES | DAX1 inh-1 | hgDAF-12 ag | ssDAF-12 act | DAX1 inh-2 | SMARCA2 activ | hcDAF12 agonist | DAX1 conf | SF1 AF2mut Luc
O=C(CNS(=O)(=O)c1ccc(Br)s1)N1CCN(c2ccc(F)cc2)CC1 | 1.4 | -1.4 | -1.7 | -0.6 | -1.6 | -2.9 | . | .
CCN(C(=O)c1cc2c(=O)n3ccccc3nc2n1C)C1CCCCC1 | 0.8 | 4.5 | -0.9 | 4.9* | 1.1 | 1.6 | 4.6* | 2.8
CC(=O)Nc1ccccc1NC(=O)C/C(C)=N/NC(=O)c1ccccn1 | 0.7 | 10.3 | 0.4 | 4.6* | 6.0 | 7.5* | 2.4 | 3.4*
O=C(/C=C/c1cccs1)Nc1ccc(N2CCOCC2)c(S(=O)(=O)Nc2ccccc2Cl)c1 | -2.8 | -1.4 | -2.7 | -1.0 | -2.1 | -4.4 | . | .
CS(=O)(=O)c1cccc(C(=O)Nc2ccc(-c3nc4ccccc4[nH]3)cc2)c1 | -1.0 | -3.2 | -0.8 | 7.2* | 7.7 | -2.1 | 6.7* | -1.9
CCOC(=O)CSC1=C(C#N)C(c2ccc(C)o2)CC(=O)N1 (stereo not drawn) | -0.1 | -5.1 | 0.2 | 5.6* | -1.7 | 0.6 | 17.1* | -5.6
CCOC(=O)CSC1=C(C#N)C(c2ccc(Cl)cc2)CC(=O)N1 (stereo not drawn) | -1.5 | 1.8 | -1.5 | -0.7 | -2.6 | -1.6 | . | .
Cc1ccc(NC(=S)NC(=O)C2CCCC2)cc1C | 0.8 | 10.5* | -0.2 | 4.6* | 3.6 | 2.5 | 5.3* | 4.8*
CCOc1cc(N2CCC(O)CC2)ccc1Nc1ncc2c(n1)N(C)c1ccccc1C(=O)N2C | . | -8.2 | -0.4 | 5.9* | 3.6 | 3.6 | -0.5 | -9.4
c1ccc2[nH]c(CCCc3nc4ccccc4[nH]3)nc2c1 | 1.7 | -2.0 | -1.5 | -0.1 | -1.6 | -2.3 | . | .
O=C(COc1ccc(Cl)cc1Cl)NC(=O)NC1CCCC1 | 0.4 | 12.3* | -0.5 | 5.0* | 6.8 | 3.2 | 4.1* | 1.0
COC(=O)[C@H](NCc1ccc(OC)c(B(O)O)c1)C(C)C | -1.2 | -2.8 | -1.0 | -0.3 | 1.9 | -1.0 | . | .
COc1cc(OC)cc(-c2cc3cc4c(cc3cn2)OCO4)c1 | -1.1 | . | . | . | . | . | . | .
CN=c1scc(C)n1/N=C/c1ccc(O)cc1 | 3.4 | 1.8 | 0.1 | 2.5 | 5.5 | 1.5 | . | .
CCc1csc(CNC(=O)C2CCC(=O)N(Cc3cccc(F)c3)C2)n1 (stereo not drawn) | 0.2 | 4.5 | -0.8 | 1.4 | 2.8 | 3.3 | . | .
CCOc1ccc(NC(=O)CN(c2ccc(OC)c(OC)c2)S(=O)(=O)c2ccc(C)cc2)cc1 | 3.8 | -1.6 | -1.6 | 0.2 | -3.8 | -1.4 | . | .

Assay outcomes from PubChem.
